Data published in PubChem BioAssay AID2685 (National Center for Advancing Translational Sciences (NCATS), 2010).
In all, about 320,000 compounds went through this assay and about 2,100 (0.66%) were called active. Not shown: some 53% with an inconclusive outcome. The call rests on the fitted dose curve; in most records, active means well fitted inhibition curve with a large enough effect in the signal ratio, with a control signal flat (not every such curve was filed as active); inconclusive means small, poorly fitted or top-dose-only effect, or effect the other way, or a change in a side signal; inactive means flat fitted curve, though single readings scatter; the % refers to the signal ratio. The list comes from a sample in which actives are over-represented; it also holds similar structures and randomly drawn compounds.
Potency means the concentration at half of the fitted maximal effect.

Assay: qHTS Assay for Lipid Storage Modulators in Drosophila S3 Cells;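 on cell number change: cells counted by Cell Tracker Red CMTPX staining in the red channel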; on lipid storage change, negative = inhibition: on the % scale 0 is the no-effect control and ±100 the full control effect
Settings: BODIPY lipid droplet fluorescence, 18-24 h, cells fed with added oleic acid; cell number change: measured here: cell count max response; series mostly up to 46.1 µM; lipid storage change, negative = inhibition: at the top concentration
Description: NIH Molecular Libraries Probe Production Centers Network [MLPCN] NIH Chemical Genomics Center [NCGC] MLPCN Grant: 1 R03 MH085686-01 Assay Submitter (PI): Beller, Mathias; Max-Planck-Institut fur Biophysikalische Chemie NCGC Assay Overview: Storing lipids as a reservoir for energy or the anabolism of elementary metabolites is a common feature of probably all cells and is conserved from bacteria to humans. The universal cellular lipid storage organelle is the so-called lipid storage droplet (LD). Although ubiquitous, LDs share a simple structure composed of a hydrophobic core that harbors the storage lipids, which is shielded by a droplet-specific phospholipid monolayer to which proteins are attached. The current model of LD biogenesis involves an incorporation of the lipid core into the membrane leaflets of the endoplasmic reticulum (ER) followed by a subsequent budding-like maturation of a LD, which ultimately pinches off. Once released, LD volume can increase by localized lipogenesis or fusion of existing droplet. Storage lipids are re-mobilized enzymatically by lipase activity. Lipase regulation in the adipocyte is heavily studied and involves multiple components including catecholamine signaling, the LD-associated proteins Perilipin and comparative gene identification (CGI-58) and at least two lipases named hormone sensitive lipase (HSL) and adipocyte triglyceride lipase (ATGL). LD regulation outside of the adipocyte is poorly understood and only few components are known. However, there is an urgent need to learn more about ectopic fat depots as mislocalized storage of lipids, for example in the liver or muscle, is an eminent health problem associated with insulin resistance or the metabolic syndrome. We developed a laser-scanning cytometer assay to enable 1,536-well screening and combined the results of the small molecules screen with an RNAi database based on lipid storage.
Triacsin C (Sigma-Aldrich T-4540), an inhibitor of long-chain fatty acyl CoA synthetase that blocks synthesis of triglycerides, was used as a positive control for lipid under-storage. A total of 23 nL of compound solution of different concentrations were transferred to the assay plates using a Kalypsys pin tool equipped with a 1,536-pin array containing 10-nL slotted pins (FP1S10, 0.457-mm diameter, 50.8 mm long; V&P Scientific). One microliter of oleic acid (400 uM) was added, and the plate was lidded with stainless steel rubber gasket lined lids containing pinholes. […] Fluorescence was detected by excitation of the fluorophores with a 488-nm laser on an Acumen Explorer (TTP Lab Tech). The total intensity in channel 2 (500-530 nm) reflected lipid droplet accumulation. Cells were detected using channel 3 (575-640 nm) with 5-um width and 100-um depth filters. The ratio of the number of objects in PMT channel 2 over the number of objects in PMT channel 3 was also calculated. Percent activity was computed relative to an internal control (100% inhibited lipid droplet deposition due to the presence of 20 uM Triacsin C), which was added to 32 wells/plate.
With `CCCN(CC(=O)Nc1ccccc1OC)C(=O)CCC(=O)c1ccc(Cl)s1` the “lipid storage change, negative = inhibition” value was -3.74% (inactive) and the cell number change was -12.8%.
With `Cc1ccc(NC(=O)Cc2nn(C)c(=O)c3ccccc23)cc1F` the “outcome” value was “inactive”.
In the case of `CCn1cc(CNC(=O)/C=C/c2ccc([N+](=O)[O-])cc2)cn1`, the “outcome” value is reported as “inactive” and the cell number change is reported as -8.84%.
With `Cc1ccc(CNC(=O)CSc2nccn(-c3ccc(C)c(F)c3)c2=O)cc1` the Potency was 14.6 µM (active) and the cell number change was -20%.
In the case of `CC(=O)C1=C(Nc2ccccc2)CC(C)(O)C(C(C)=O)C1c1ccccc1` (centres undefined), the “lipid storage change, negative = inhibition” value is reported as 5.22% (inactive) and the cell number change is reported as 6.32%.
In the case of `COc1ccc(CNC(=O)C(c2ccccc2F)N(C(=O)c2csnn2)C2CC2)cc1` (centres undefined), the “outcome” value is reported as “inactive” and the cell number change is reported as 9.27%.
With `Cc1c(C(=O)NCCC2=CCCCC2)oc2ccc(S(=O)(=O)N3CCOCC3)cc12` the “lipid storage change, negative = inhibition” value was 16.1% (inactive) and the cell number change was -13.3%.
With `CN(C)C(CNC(=O)c1cc(S(=O)(=O)N(C)c2ccc(F)cc2)ccc1Cl)c1ccco1` (centres undefined) the “lipid storage change, negative = inhibition” value was 19.2% (inactive).
For `CC(C)C(NS(=O)(=O)c1ccc2c3c(cccc13)C(=O)N2)C(=O)O` (centres undefined), the “lipid storage change, negative = inhibition” value was 6.99% (inactive) and the cell number change was 15.8%.
In the case of `CCCN1CCN(C(=O)c2nn(-c3ccc(OC)cc3)c(=O)c3c2c2ccccc2n3C)CC1`, the “lipid storage change, negative = inhibition” value is reported as -0.752% (inactive) and the cell number change is reported as -5.33%.
With `Cc1ccc(/C=C2\S/C(=N/S(=O)(=O)c3cccs3)NC2=O)cc1` the “lipid storage change, negative = inhibition” value was 6.03% (inactive) and the cell number change was 3.91%.
With `CCc1ccccc1N(CC(=O)Nc1cccc(N(C)S(C)(=O)=O)c1)S(C)(=O)=O` the “outcome” value was “inactive” and the cell number change was 5.08%.
In the case of `CCOCCCNCc1c(Cl)cccc1Cl`, the “lipid storage change, negative = inhibition” value is reported as 1.39% (inactive) and the cell number change is reported as 5.68%.
For `COc1ccc(CC(=O)Nc2cccc3c2CCCC3)cc1`, the “lipid storage change, negative = inhibition” value was -15.9% (inactive) and the cell number change was -12.6%.
In the case of `Cc1nnc(SCCN2C(=O)c3ccccc3C2=O)[nH]c1=O`, the “lipid storage change, negative = inhibition” value is reported as 21.9% (inactive) and the cell number change is reported as -14.8%.
In the case of `COCc1nnc(NS(=O)(=O)c2ccc([N+](=O)[O-])cc2)s1`, the Potency is reported as 25.9 µM (active) and the cell number change is reported as 7.28%.
For `COCCNC(=O)c1ccc(CSCc2cccc(Cl)c2)o1`, the “lipid storage change, negative = inhibition” value was 11.7% (inactive) and the cell number change was 7.62%.
With `O=C(CCC(=O)N(CC(=O)NC1CCCCC1)Cc1cccs1)Nc1nccs1` the “lipid storage change, negative = inhibition” value was 13.5% (inactive) and the cell number change was -2.3%.
With `COc1ccc(CNC(=O)C(c2cccc(C)c2)N(C(=O)c2csnn2)C2CC2)cc1` (centres undefined) the Potency was 2.06 µM (active) and the cell number change was 16.2%.
With `Cc1ccc(S(=O)(=O)NNC(=O)CCC(=O)Nc2ccccc2)cc1` the “lipid storage change, negative = inhibition” value was -16.6% (inactive) and the cell number change was 20.4%.
In the case of `CCc1ccc(OCC(=O)Nc2ccc3c(c2)COC3=O)cc1`, the “outcome” value is reported as “inactive” and the cell number change is reported as 8.42%.
In the case of `CCn1nc(NC(C)=O)c2cc3cccc(C)c3nc21`, the “lipid storage change, negative = inhibition” value is reported as 16% (inactive).
With `COc1ccc(/C=c2/sc3n(c2=O)C(c2ccccc2OC)C2=C(N=3)c3ccccc3CC2)cc1O` (centres undefined) the “lipid storage change, negative = inhibition” value was 15.6% (inactive) and the cell number change was -22.9%.
In the case of `Cc1ccc(NC2CCCN(C(=O)c3ccoc3)C2)cc1C` (centres undefined), the “lipid storage change, negative = inhibition” value is reported as -3.71% (inactive) and the cell number change is reported as -11.9%.
With `COc1ccc(C2CC(c3cccs3)=NN2C(=O)c2ccccc2)cc1OC` (centres undefined) the “lipid storage change, negative = inhibition” value was -4.84% (inactive) and the cell number change was 0.175%.
In the case of `Cc1cc(/C=C2\SC(=S)N(Cc3ccco3)C2=O)c(C)n1-c1ccccc1`, the “lipid storage change, negative = inhibition” value is reported as 24.5% (inactive) and the cell number change is reported as -3.86%.
For `Cc1cc(-c2ccc(C)c(S(=O)(=O)NCCC(C)N3CCCCCC3)c2)on1` (centres undefined), the “lipid storage change, negative = inhibition” value was -5.57% (inactive) and the cell number change was 3.3%.
With `Cc1cc(C)n2nc(C(=O)Nc3cccc(S(=O)(=O)N(C)c4ccccc4)c3)nc2n1` the Potency was 11.6 µM (active) and the cell number change was -15.3%.
In the case of `Cc1cccc(CS(=O)(=O)c2ncc(Cl)c(C(=O)NCc3ccc4c(c3)OCO4)n2)c1`, the Potency is reported as 6.51 µM (active).
With `CCN(CC)S(=O)(=O)c1ccc(NN=C2CCN(C(C)C)CC2)c([N+](=O)[O-])c1` the “lipid storage change, negative = inhibition” value was -5.99% (inactive) and the cell number change was 1.2%.
In the case of `Cc1cc(/C=N/N2CCN(C)CC2)c(C)n1-c1ccccc1F`, the “outcome” value is reported as “inactive”.
For `O=C(NNC(=O)[C@H]1CC=CC[C@H]1C(=O)O)c1ccc(Cl)cc1Cl`, the “lipid storage change, negative = inhibition” value was 2.16% (inactive) and the cell number change was 10.3%.
For `O=C(Nc1ccc(F)c(F)c1)c1ccc2c(c1)OCO2`, the “lipid storage change, negative = inhibition” value was -1.25% (inactive) and the cell number change was -8.99%.
With `CC(C)c1ccc(NC(=O)C(c2ccccc2)N2CCN(C(=O)c3ccco3)CC2)cc1` (centres undefined) the Potency was 20.6 µM (active) and the cell number change was -35.1%.
In the case of `CCN1CCCC1CNS(=O)(=O)c1c(C)cc(C)cc1C` (centres undefined), the “outcome” value is reported as “inactive” and the cell number change is reported as -11.3%.
For `CCOc1ccc(NC(=O)CCC(=O)NNC(=O)Nc2ccc(Cl)cc2)cc1`, the “lipid storage change, negative = inhibition” value was 9.1% (inactive) and the cell number change was 10.6%.
In the case of `CCCn1c(-c2ccc(OC)cc2)nc2c(=O)n(C)c(=O)[nH]c21`, the Potency is reported as 29.1 µM (active) and the cell number change is reported as 11.6%.
With `O=C(NCCOc1ccccc1)C1CCCN1C(=O)c1cccs1` (centres undefined) the “lipid storage change, negative = inhibition” value was -2.36% (inactive) and the cell number change was -1.16%.
For `Nc1cc(N)nc(SCCN2CCCCC2)n1`, the Potency was 0.0184 µM (active) and the cell number change was 3.17%.
In the case of `COc1ccccc1-n1cnnc1SCC(=O)N1CCOCC1`, the Potency is reported as 0.0146 µM (active) and the cell number change is reported as -10.4%.
With `CCOC(=O)C1=C(C)NC2=C(C(=O)CCC2)C1c1cccs1` (centres undefined) the “outcome” value was “inactive” and the cell number change was 25.2%.
For `Nc1ccc(C(=O)Nc2cccc(NC(=O)c3ccc(N)cc3)c2)cc1`, the “outcome” value was “inactive” and the cell number change was -20.4%.
With `COc1ccc2c(c1)[nH]c1c(=O)n(N)cnc12` the “lipid storage change, negative = inhibition” value was 8.27% (inactive) and the cell number change was 6.47%.
With `COc1cc(C#N)ccc1OCC(=O)NCc1cccs1` the “outcome” value was “inactive”.
With `C[C@H](NC(=O)c1nc[nH]c1C(=O)N[C@@H](Cc1ccccc1)C(=O)OCc1ccccc1)c1ccccc1` the “lipid storage change, negative = inhibition” value was -6.18% (inactive).
For `CCSc1nc2ccccc2n1CCC(=O)O`, the “outcome” value was “inactive”.
